The record followed here is PubChem BioAssay AID651718 (The Scripps Research Institute Molecular Screening Center, 2012).

Among all 360,000 compounds or so, about 2,700 (0.75%) were called active. The full list was thinned out, with actives kept by preference. A number with no mark means an inactive call. Rule as the data show it: active = inhibition above about 4.5%; inactive = the rest.

In general, inhibition refers to the relative decrease from the control value, in per cent.

In the assay the test system is Methionine sulfoxide reductase A (Bos taurus). Briefly: bovine MsrA enzyme inhibitors, primary screen, biochemical, absorbance, HTS (AID 651718).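 Also: 0% = vehicle wells with enzyme and 100% = reference inhibitor wells.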 To be noted: purified bovine MsrA, absorbance read-out; at 15.5 µM; active compounds read high.
On to `COc1ccc(C(=O)C2CCCN(Cc3ccc(C)s3)C2)cc1OC` (stereo not given), for which the inhibition was 4.73% (active). As for `Brc1ccc2c(c1)CNCc1cnnn1-2`, the inhibition was -0.08%. As for `CCOc1ccc(-c2cc(C)[n+](CCN(CC)CC)c(-c3ccc(OCC)cc3)c2)cc1`, the figure is 5.24% (active).

Consider `CCC(C)NC1(c2ccccc2)CCCCC1` (stereo not given), for which the inhibition was -0.91%. In the case of `COc1cc(OC)cc(C(=O)NCCN2CCC3(CC2)C(=O)NCN3c2ccccc2)c1`, the inhibition is 0%. As for `COc1ccc2c(c1)[C@@]13CCCCC1[C@@H](C2)NCC3` (stereo not given in full), the figure is 0.27%.

`Cc1ccc(CN2CCCC(C(=O)c3ccc4c(c3)OCO4)C2)cc1C` (stereo not given): the inhibition is 0.84%. On to `CCCCC(=O)N/N=C/c1c(O)n(CC)c(=S)n(CC)c1=O`, for which the inhibition is 5.43% (active). With `COC1C(O)C(C)OC(OC2CCC3(C=O)C(CCC4C3CCC3(C)C(C5=CC(=O)OC5)CCC43O)C2)C1O` (stereo not given), the inhibition is 0.09%. With `COc1cccc(CN2CCCC(C(=O)c3ccccc3SC)C2)c1O` (stereo not given), the inhibition was 1.68%. Turning to `Cc1cc(N2CCNC[C@@H]2C)ccc1N1CC[C@H](O)C1`, the inhibition was 0%. For the compound `O=S(=O)(c1ccccc1)N1CCC2CCNC2C1` (stereo not given), the inhibition was -0.74%. For `CCN(CC)C(=O)[C@@H]1C=C2c3cccc4[nH]c(Br)c(c34)C[C@H]2N(C)C1`, the inhibition is 0%. Next, `Clc1ccc([C@@H]2CC3CCC2N3)cn1` (stereo not given in full): -0.82%; `CS(=O)(=O)N1CCC2CCNC2C1` (stereo not given): 0.9%.
